An excerpt weighted towards active compounds, which were near 4.6% of everything screened.
SKKanGAS inh = inhibitors of SKKanGAS S. pyogenes growth in kanamycin (SK-promoter or general growth effect); BacTiter-Glo, 6 h; inhibition, % at 7.5 µM; 300,000 tested, 1.3% active; AID 1662;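 active = mean replicate score, as percent of positive control median, at least 50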;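 note: strain carries kanamycin resistance gene driven by streptokinase promoter and grows in 40 µg/ml kanamycin; loss of luminescence reflects streptokinase promoter inhibition or plain growth inhibition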
PfHsp90 set2 = growth inhibition of yeast expressing Plasmodium Hsp90 | S. cerevisiae expressing PfHsp90, BacTiter-Glo ATP, 48 h; yeast lacking PDR1 and PDR3 efflux regulators | AID 504621 | 310,000 tested, 0.32% active | inhibition, % at 9.4 µM;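 active = every replicate shows inhibition above about 80%, whatever the replicate mean, limit read from the data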
tim23-1 inh = inhibits growth of tim23-1 mutant yeast. S. cerevisiae tim23-1 growth, BacTiter-Glo luminescence, 24 h. 330,000 tested, 1.3% active. inhibition, % at 20 µM;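 active = growth inhibition of the mutant yeast at or above 50%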;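 note: temperature-sensitive mutant grown at 25 °C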
TIM10 inh = TIM10 yeast growth inhibition. 330,000 tested, 1.4% active. inhibition, % at 10 µM. AID 463195. S. cerevisiae TIM10 strain growth, BacTiter-Glo luminescence, 24 h;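 active = inhibition of 40% or more at the single tested concentration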;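 note: wild-type TIM10 isogenic control strain grown at permissive 25 °C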
tim10-1 inh = inhibits growth of tim10-1 mutant yeast. S. cerevisiae tim10-1 ts strain growth, BacTiter-Glo, 24 h. inhibition, % at 20 µM. 330,000 tested, 2.2% active;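 active = inhibition of at least 40%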;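 note: mutant grown at 25 °C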
NLRP3 yeast inh = blocks the NALP3 inflammasome reconstituted in yeast; 330,000 tested, 0.39% active; AID 2825; inhibition, % at 10 µM; Yeast reconstituted NLRP3/ASC/caspase-1, beta-gal luminescence, 24 h;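 active = inhibition of 50% or more; inactive = inhibition below 50%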
tim10 confirm = confirmation of TIM10 yeast growth inhibitors | shares compounds with TIM10 inh | S. cerevisiae tim10 strain growth, BacTiter-Glo luminescence, 24 h | inhibition, % at 10 µM | 4,600 tested, 63% active | AID 463215;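 active = inhibition of yeast growth at or above a set limit in either of two replicates at 10 µM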; note: this counterscreen used the strain with wild-type TIM10
Numbers stand for hits; – = inactive; · = no result given.

SMILES	SKKanGAS inh	PfHsp90 set2	tim23-1 inh	TIM10 inh	tim10-1 inh	NLRP3 yeast inh	tim10 confirm
COc1cc(-c2c(NC(=O)c3ccco3)oc3c(C)cccc3c2=O)cc(OC)c1OC	–	–	–	–	–	–	·
Cc1c(O)ccc2c3c(c(=O)oc12)CCCC3	·	–	–	41	–	–	31
COC(=O)CCCCCN1C(=O)/C(=C\c2ccncc2)SC1=S	–	–	–	42	–	–	28
O=C(Nc1ccc(Cl)cc1)N1CCC(c2nc(-c3ccc(F)cc3)no2)CC1	–	–	–	48	–	–	–
Cc1ccc(S(=O)(=O)NC2CCCc3ccccc32)cc1C (stereo unspecified)	–	–	–	45	–	–	–
Cc1cc(C)cc(CC2CC(=O)N(c3ccc(Cl)cn3)C2=O)c1 (stereo unspecified)	–	–	–	51	–	–	–
CC(C)(C)CC(=O)NC(=S)NCc1ccco1	–	–	–	–	–	–	·
O=c1[nH]cnc2c1c(-c1ccccc1)cn2-c1ccc(Br)cc1	–	–	–	42	–	–	38
O=C(/C=C/c1ccccc1)NNc1ccc(Cl)cc1	–	–	–	43.7	–	–	47.5
COCCNC(=S)N/N=C/c1c2ccccc2cc2ccccc12	–	–	–	41.1	–	–	37.1
CCOc1ccc(/C=N/NC(=S)Nc2c(C)cccc2C)cc1	–	–	–	52.1	–	–	–
Cc1ccc(CNC(=O)C2CCCN(S(=O)(=O)c3c(C)noc3/C=C/N(C)C)C2)cc1 (stereo unspecified)	–	–	–	–	–	–	·
O=C(CCc1ccccc1)N1CCN(Cc2ccc(F)cc2Cl)CC1	–	–	–	–	–	–	·
Cc1ccc(/C=N/NC(=O)c2cc3c(s2)CCCC3)o1	·	–	–	–	–	–	·
CC(=O)C1=C(C)Nc2ncnn2C1c1ccccc1F (stereo unspecified)	–	–	–	96.5	–	–	–
CN(CC12CC3CC(CC(C3)C1)C2)C(=O)c1ccco1	–	–	–	–	–	–	·
CCOc1cccc(/C=C/c2ccc3cccc(O)c3n2)c1O	107	–	–	–	–	–	·
O=c1[nH]c(S)nc2sc3c(c12)CCCC3	–	–	–	–	–	–	·
Cc1cc(C)c(NC(=O)C2CCCN2CCOC(=O)c2cccc([N+](=O)[O-])c2)c(C)c1 (stereo unspecified)	–	–	–	41	–	–	–
COCCSc1nnc(NC(=O)c2ccco2)s1	–	·	–	67	–	–	–
O=C(C1Cc2ccccc2CN1S(=O)(=O)c1cccs1)N1CCCCCC1 (stereo unspecified)	–	–	–	44.0	–	–	33.1
Cc1ccc2c(COC(=O)CNC(=O)c3ccco3)cc(=O)oc2c1C	·	–	–	–	–	–	·
COc1ccc(NC2CCCN(C(=O)CCC(=O)c3ccc(F)cc3)C2)cc1 (stereo unspecified)	–	–	–	–	–	–	·
O=C(COC(=O)CNC(=O)c1ccccc1Cl)Nc1cc(C(F)(F)F)ccc1Cl	·	–	–	–	–	–	·
CCNC(=S)NN=C1c2ccccc2-c2ccccc21	–	–	–	44	–	–	–
COC(=O)C1C2C=CC3(CN(c4cccc(C)c4)C(=O)C13)O2 (stereo unspecified)	–	–	–	94	–	–	–
Cc1ccc(CN(c2ccc(C(=O)N3CCCC3)cc2)S(C)(=O)=O)cc1	67	–	–	44	–	–	47
CCOc1ccc(Oc2cc(NC(=O)c3ccco3)cc([N+](=O)[O-])c2)cc1	·	–	·	·	·	·	·
COc1ccc(-c2ccc3oc(-c4ccc(OC)cc4)c(-c4ccc(OC)cc4)c3c2)cc1	–	–	–	–	–	–	·
Cn1c(=O)n(C)c2cc([N+](=O)[O-])c(N3CCN(S(=O)(=O)c4ccc5ccccc5c4)CC3)cc21	–	–	–	–	–	–	·

Screening results deposited in PubChem by several laboratories.
